The list is not random: actives were taken first. Their share in the collection is about 1.5%.
TLR4 MyD88 comp = inhibitors of TLR4-MyD88 association in cells, primary screen, cell-based, HeLa CL3-4, BLA complementation, FRET ratio; HeLa CL3-4 TLR4/MyD88 BLA complementation; 200,000 compounds, 0.18% hits; AID 861, 2007; inhibition, % at 8.4 µM; Toll-like receptor 4 (Homo sapiens) + Myeloid differentiation primary response protein …; in the data active means inhibition above about 25%;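 further: 0% = vehicle and 100% = reference inhibitor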
NOD2-RIPK2 inh = NOD2-RIPK2 binding disruptors in cells, primary screen, fluorescence, CHO cells, BLA complementation | Receptor-interacting serine/threonine-protein kinase 2 (Homo sapiens), O43353 | CCF4 ratio | inhibition, % at 4.98 µM | 360,000 compounds, 0.38% hits | AID 624267, 2012; in the data active means inhibition above about 21%;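 further: 0% = vehicle only and 100% = reference blocker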
ABHD5-PLIN5 inh = ABHD5-PLIN5 interaction inhibitors, primary screen, cell lysate, split luciferase complementation, luminescence; inhibition, % at 4 µM; Split G. princeps luciferase complementation, 4 h; 360,000 compounds, 0.78% hits;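 active means inhibition above the mean inhibition across every tested compound plus 3 SD, cut at about 22% in these data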;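 further: 0% = DMSO only wells and the 100% control is not disclosed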
Target sequence (Q00G26 whole entry, looked up): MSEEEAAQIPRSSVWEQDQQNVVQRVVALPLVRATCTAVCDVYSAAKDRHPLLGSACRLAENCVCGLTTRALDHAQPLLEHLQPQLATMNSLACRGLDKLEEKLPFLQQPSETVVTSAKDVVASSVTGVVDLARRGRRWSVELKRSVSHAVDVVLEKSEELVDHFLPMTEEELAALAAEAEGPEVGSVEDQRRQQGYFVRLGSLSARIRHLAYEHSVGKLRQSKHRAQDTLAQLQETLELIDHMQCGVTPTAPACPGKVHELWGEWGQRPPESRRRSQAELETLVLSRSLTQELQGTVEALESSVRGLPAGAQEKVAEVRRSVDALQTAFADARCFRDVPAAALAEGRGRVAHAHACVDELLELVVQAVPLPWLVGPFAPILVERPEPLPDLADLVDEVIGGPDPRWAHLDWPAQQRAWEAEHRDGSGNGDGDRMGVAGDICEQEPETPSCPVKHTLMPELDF
Target sequence (Q8WTS1 whole entry, looked up): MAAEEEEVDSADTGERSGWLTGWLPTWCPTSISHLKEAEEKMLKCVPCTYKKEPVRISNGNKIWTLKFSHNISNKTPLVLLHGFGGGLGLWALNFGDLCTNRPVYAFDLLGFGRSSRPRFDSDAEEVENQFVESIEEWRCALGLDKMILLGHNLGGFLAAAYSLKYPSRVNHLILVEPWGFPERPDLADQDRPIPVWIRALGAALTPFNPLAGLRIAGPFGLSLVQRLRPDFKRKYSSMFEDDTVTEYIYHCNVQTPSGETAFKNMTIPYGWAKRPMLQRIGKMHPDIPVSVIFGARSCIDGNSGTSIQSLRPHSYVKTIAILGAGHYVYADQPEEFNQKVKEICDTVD
NTR1 agonist = agonists of human NTR1, primary screen, imaging, U2OS cells, beta-arrestin-GFP, high content; 330,000 compounds, 0.17% hits; AID 493036, 2011; NTR1-U2OS beta-arrestin-GFP spot imaging, agonist mode; activation, % at 20 µM; Neurotensin receptor type 1 (Homo sapiens), P30989;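 active means activation at or above 40% of the spot to cytoplasm intensity ratio, with at least 20 cells analyzed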;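 further: 0% = DMSO without peptide and 100% = 100 nM NTR1 peptide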
TLR9-MyD88 inh = inhibitors of TLR9-MyD88 association in cells, primary screen, cell-based, CHO, BLA complementation, fluorescence | Toll-like receptor 9 (Homo sapiens) + Myeloid differentiation primary response protein … | CCF4 FRET ratio | inhibition, % at 4.98 µM | 340,000 compounds, 0.21% hits | AID 504734, 2011;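 active means inhibition above the mean over all tested compounds plus 3 SD, cut at about 21% in these data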;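 further: 0% = DMSO only wells and 100% = clavulanate BLA inhibitor control wells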
B2AR ag = beta2AR agonists driving receptor internalization, primary screen, cell-based, FAP fluorogen, flow cytometry | Beta-2 adrenergic receptor (Homo sapiens), P07550 | Am2.2-beta2AR cells | response, % (concentration not given with the values) | 340,000 compounds, 0.43% hits | AID 504454, 2011;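 active means response above a set limit, near 3 SD of response in nonfluorescent compounds, cut at about 42% in these data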
ABHD5 PLIN5 conf = ABHD5-PLIN5 interaction inhibitors, confirmation, biochemical, luminescence | inhibition, % at 4 µM | shares compounds with ABHD5-PLIN5 inh | 2,200 compounds, 67% hits | AID 651612, 2012; in the data active means inhibition above about 23%;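 further: 0% = DMSO vehicle wells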
HNF4 counter = HNF4 dimerization inhibitors, counter-screen for ABHD5-PLIN5 interaction inhibitor project, biochemical, split-luciferase complementation, luminescence; shares compounds with ABHD5-PLIN5 inh; inhibition, % at 4 µM; 2,200 compounds, 77% hits;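 active means mean inhibition across replicate wells exceeding the computed hit threshold, cut at about 13% in these data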;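 further: light from luciferase halves that rejoin when HNF4 fusion proteins dimerize; 0% = DMSO only wells and the 100% control is not given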
The depositor's hits bear a star; x = not tested or not shown.

SMILES	TLR4 MyD88 comp	NOD2-RIPK2 inh	ABHD5-PLIN5 inh	NTR1 agonist	TLR9-MyD88 inh	B2AR ag	ABHD5 PLIN5 conf	HNF4 counter
COc1ccc(NC(=O)/C=C/c2ccc(C)o2)cc1S(=O)(=O)N1CCOCC1	-7	-2	23*	0	4	-1	16	17*
COc1ccc(CNC(=O)C(CCSC)NC(=O)c2ccco2)cc1 (centres undefined)	-8	-4	-3	-4	-2	-2	x	x
COc1ccc(OC)c(-c2csc(NC(=O)Cc3ccc(F)cc3)n2)c1	x	-13	-6	9	-8	3	x	x
CC(C)C[C@H]1CNC(=S)N1CC1CCCN1C[C@H](Cc1ccccc1)N1C[C@H](Cc2ccc(O)cc2)N(CC2CCCCCC2)C1=S (some centres undefined)	x	-7	-13	x	-21	4	x	x
N#C/C(=C\c1ccccc1OCc1ccc(C(=O)O)cc1)C(=O)Nc1ccc(O)cc1	10	-6	46*	1	-9	-16	58*	56*
Clc1ccc2c(N/N=C/c3cccnc3)ccnc2c1	-7	3	4	7	8	-8	x	x
COC(=O)c1ccc2nc(-c3ccco3)c(Cc3ccccc3C(F)(F)F)n2c1	x	-19	52*	x	x	x	24*	66*
CCCCN1C(=N)N([C@@H](CCC)CN2CCC[C@H]2CN2C(N)=NC[C@@H]2Cc2ccccc2)C[C@H]1Cc1ccccc1	x	2	-3	-4	-9	-7	x	x
O=C(Cc1cccc2c(=O)cc(-c3ccccc3)oc12)OCCN1CCOCC1	x	3	2	x	x	x	x	x
COc1cccc(-c2ccc(NC(=O)C3CCCN(Cc4cnc(N(C)C)s4)C3)cc2)c1 (centres undefined)	x	6	5	7	-2	12	x	x
N#CC1=C(N)NC(=S)C(C(N)=O)C1c1ccccc1F (centres undefined)	x	-11	38*	0	1	-9	-11	84*
CC1(C(=O)NCc2ccco2)CCN1C(=O)C1(c2ccccc2)CC1 (centres undefined)	x	-5	10	x	x	x	x	x
CCOC(=O)[C@]12CCC=C1N(Cc1ccc3c(c1)OCO3)C(=O)[C@H](CC(=O)NCC1CCCCC1)C2	x	10	1	x	x	x	x	x
Cn1nc(C(C)(C)C)cc1C(=O)N1CCCCC1c1cc(C(=O)N2CCOCC2)no1 (centres undefined)	x	5	3	x	x	x	x	x
COc1ccc2c(c1)/C(=C/c1cc(OC)c(OC)c(OC)c1)C(=O)N2	x	7	36*	x	-6	5	49*	44*
O=C(OCC(=O)N1N=C(c2ccc(Cl)cc2)CC1c1ccco1)c1ccco1 (centres undefined)	0	-7	1	4	-12	-12	x	x
C=C1C(=O)OC2C=C(CO)C3OC3C3OC3(C)CC(OC(=O)/C(=C/C)COC(C)=O)C12 (centres undefined)	x	4	52*	x	-5	5	73*	82*
COc1cc(CNC(C)(C)CO)cc(Br)c1OCc1ccc(Cl)cc1Cl	5	11	34*	8	5	26	20	4
CC1(C(=O)Nc2cnc3ccccc3c2)CCN1Cc1ccccc1OC(F)F (centres undefined)	x	3	-4	x	x	x	x	x
CCCC(=O)N1CCC1(C)C(=O)NCc1ccccc1SC (centres undefined)	x	-4	-4	x	x	x	x	x
C(=C\c1ccccc1)/CN1CCN(C(c2nnnn2Cc2ccccc2)C2CC2)CC1 (centres undefined)	x	11	-2	x	x	x	x	x
O=C(Nc1ccc(Nc2ccccc2)cc1)C1CC1	3	-5	5	0	-2	4	x	x
O=S(=O)(c1ccc2nc(-c3ccco3)c(-c3ccco3)nc2c1)N1CCOCC1	-5	-14	26*	0	4	-4	78*	62*
Cc1cccc(NS(=O)(=O)c2ccc(C)c(C(=O)NC3CCN(Cc4ccccc4)CC3)c2)c1	x	3	5	x	-7	8	x	x
CC(C)c1ccc(CN2CCC2(C)C(=O)Nc2cccc(Oc3ccccc3)c2)cc1 (centres undefined)	x	0	-11	x	x	x	x	x
SMILES	TLR4 MyD88 comp	NOD2-RIPK2 inh	ABHD5-PLIN5 inh	NTR1 agonist	TLR9-MyD88 inh	B2AR ag	ABHD5 PLIN5 conf	HNF4 counter
O=C(CSc1nnc(COc2ccccc2)n1Cc1ccco1)NCc1ccco1	6	4	37*	1	-9	7	44*	54*
C[C@H]1CN([C@@H](C)CO)C(=O)c2cccc(NC(=O)Nc3ccc(C(F)(F)F)cc3)c2O[C@H]1CN(C)C	x	-20	28*	2	7	17	13	3
CCOc1cc(/C=C/c2nc3cc(C)c(C)cc3s2)ccc1OCC(=O)N1CCOCC1	-5	4	2	4	-2	-8	x	x
OC(c1ccccc1)(c1nc(/C=C/c2ccc(C(F)(F)F)cc2)cs1)C(F)(F)F (centres undefined)	x	-5	-15	x	x	x	x	x
O=C1/C(=C/c2ccc(O)c(O)c2)Oc2cc(O)ccc21	x	13	7	2	13	-75	x	x
CCN(CC)CCCNC(=O)CSc1c2c(nc3cc(Cl)ccc13)CCCC2	16	1	29*	-1	-8	4	39*	28*
O=S(=O)(/C(=C/c1ccc(C(F)(F)F)cc1)c1nc2ccccc2[nH]1)c1ccccc1	20	14	70*	x	1	22	104*	103*
N#C/C(=C/c1ccc(N2CCOCC2)o1)C(=O)NC1CCCCC1	6	-6	27*	-1	5	-23	13	34*
CC(=O)Cc1cc(O)c2ccccc2c1OC(=O)c1ccc(Br)cc1	x	-5	73*	0	-5	3	83*	13*
O=C(/C=C/c1ccccc1[N+](=O)[O-])c1ccc(F)cc1	13	-8	34*	19	-1	5	86*	83*
O=C(C[C@H]1CC[C@@H](NS(=O)(=O)c2ccccc2)[C@@H](CO)O1)NCc1ccc(Cl)c(Cl)c1	x	-7	-2	x	x	x	x	x
O=C(/C=C/c1ccccc1)c1ccc2ccccc2c1	x	-4	53*	x	-4	19	76*	63*
CCCN1C(=O)S/C(=C\c2ccc(N3CCOCC3)cc2C)C1=O	-10	x	x	x	x	x	x	x
O=C(NCc1ccccc1)C(C1CC1)n1c(=O)c(-c2ccco2)nc2ccccc21 (centres undefined)	x	-4	38*	x	x	x	37*	13*

Assay outcomes: PubChem, several laboratories
